# Compound activity as filed in PubChem BioAssay.
# Only some compounds are listed: those with a hit (about 4% of all), similar ones and a draw of the others.
# ADAM10 inh = human ADAM10 inhibitors, primary screen, biochemical, QFRET, HTS. Disintegrin and metalloproteinase domain-containing protein 10 (Homo sapiens), O14672. recombinant ADAM10, EDANS/DABCYL FRET peptide cleavage, 3 h. inhibition, % at 7 µM. 370,000 compounds, 0.62% hits;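 active = inhibition above a per-campaign cutoff equal to the mean of compounds falling between control-based bounds plus 3 SD, cut at about 20% in these data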;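 also: 0% = DMSO wells while the 100% control is not disclosed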
# Target sequence (O14672 214-748 limits assumed): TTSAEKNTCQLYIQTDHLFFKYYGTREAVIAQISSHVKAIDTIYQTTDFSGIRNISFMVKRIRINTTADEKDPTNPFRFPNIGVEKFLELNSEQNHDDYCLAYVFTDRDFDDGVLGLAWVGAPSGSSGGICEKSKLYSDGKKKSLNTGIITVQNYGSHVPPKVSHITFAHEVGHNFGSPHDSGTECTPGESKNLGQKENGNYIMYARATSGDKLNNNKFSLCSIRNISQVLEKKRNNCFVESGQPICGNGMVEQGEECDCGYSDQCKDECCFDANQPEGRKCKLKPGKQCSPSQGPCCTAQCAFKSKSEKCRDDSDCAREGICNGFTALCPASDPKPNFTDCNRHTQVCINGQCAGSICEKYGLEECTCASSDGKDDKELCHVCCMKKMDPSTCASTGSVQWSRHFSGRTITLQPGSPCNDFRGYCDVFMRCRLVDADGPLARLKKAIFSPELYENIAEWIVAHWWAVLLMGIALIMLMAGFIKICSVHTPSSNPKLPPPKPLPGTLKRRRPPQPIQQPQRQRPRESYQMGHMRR
# NR3A LBD binder = binders of NR3A ligand-binding domain, primary screen, biophysical, differential scanning fluorimetry, uHTS; NR3A LBD differential scanning fluorimetry, Tm shift; 0% = protein alone, 100% = glycine-bound protein; Glutamate receptor ionotropic, NMDA 3A (GRIN3A) ligand-binding domain; Tm shift relative to glycine control, % at 25 µM; 340,000 compounds, 2.5% hits;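 active = melting temperature shift of at least 10% of the positive control shift, at one fixed dose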
# ADAM17 inh = ADAM17 inhibitors, primary screen, biochemical, QFRET; Disintegrin and metalloproteinase domain-containing protein 17 (Homo sapiens), P78536; recombinant ADAM17, EDANS/DABCYL FRET peptide cleavage; inhibition, % at 6.95 µM; 370,000 compounds, 0.83% hits; AID 720648, 2013;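 active = inhibition above the mean of compounds lying between control limits plus 3 SD, set per campaign, cut at about 8.5% in these data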;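 also: 0% = DMSO-only wells as the low control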
# FAS TE block = FAS thioesterase domain inhibitors, primary screen, biochemical, fluorescence intensity, uHTS. recombinant FAS-TE, OMFH fluorogenic substrate, fluorescence endpoint. inhibition, % at 15 µM. 360,000 compounds, 0.67% hits. AID 602261, 2012;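 active = compounds whose normalised, plate-corrected inhibition of enzyme fluorescence in the single-dose primary screen is 50% or more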;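 also: 0% = DMSO with enzyme and 100% = substrate without enzyme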
# aDG glyco up = activators of alpha-DG glycosylation, primary screen, uHTS, Pro5-aDG cells, AlphaScreen; alpha-DG glycosylation AlphaScreen (IIH6); 0% Pro5, 100% B10-LARGE cell signal; activation, % at 10 µM; 360,000 compounds, 0.22% hits; AID 624168, 2012;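 active = activation of at least 8% versus controls, or a plate z-score of at least 8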;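 also: Pro5 are CHO cells carrying HIG-tagged alpha-DG that lacks glycosylation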
# The depositor's hits bear a star; i = inactive; x = no result given.
SMILES,ADAM10 inh,NR3A LBD binder,ADAM17 inh,FAS TE block,aDG glyco up
COc1ccccc1CNc1nc2cc(-c3ccsc3)sc2c(=O)n1C,-3.2,x,-1.0,9.8,-0.4
CN(C)S(=O)(=O)c1ccc(C(=O)Nc2nc(-c3ccccc3)c(C(=O)c3ccccc3)s2)cc1,6.9,22.2*,0.8,37.6,-0.4
CN(C)S(=O)(=O)c1cccc(-c2nn(-c3ccccc3)cc2/C=C2\SC(=S)NC2=O)c1,11.8,11.2*,4.6,39.7,-0.7
Cc1ccc(C(=O)/C=C/Nc2ccc3c(c2)OCO3)cc1,-14.1,17.4*,-3.9,0.3,0.2
CC(=O)c1ccc(N/C=C\C(=O)c2ccc(C)cc2)cc1,-8.3,-7.8,-1.9,-1.4,1.7
COc1ccc(-c2csc(NC(=O)CSc3ccc(Br)cc3)n2)c(OC)c1,7.8,12.1*,2.8,15.0,0.2
Cc1ccc(NC(=O)Nc2ccc3c(c2)OCO3)c(Br)c1,1.3,18.6*,-0.1,1.5,-0.1
COc1cc(NC(=O)C2=C(N3CCOCC3)/C(=C\c3ccc(N(C)C)cc3)CCC2)cc(OC)c1OC,8.3,-2.3,0.6,15.6,0.2
CCOc1ccccc1CN(Cc1ccco1)S(=O)(=O)c1ccc(-n2cnnn2)c(OC)c1,18.0,0.5,12.0*,30.4,-0.1
COc1ccc(Cc2n[nH]c(=S)n2NC(=O)Nc2ccc(Cl)c(Cl)c2)cc1,15.8,15.3*,4.4,26.9,0.0
Cc1cc(NC(=O)/C=C/c2ccc(Cl)cc2)no1,2.2,-1.7,-0.4,-6.4,0.0
O=C(Nc1ccc(-c2nc3ccccc3[nH]2)cc1)c1ccccc1NS(=O)(=O)c1ccc(F)cc1,i,30.4*,-346.0,12.6,0.0
CC1CC(C#N)N(N(C)C)C1=C(C#N)C#N (configuration not stated),-3.2,16.9*,-0.6,-6.8,0.0
Cn1nc(C(=O)Nc2ccc(-n3cnnn3)cc2)c2ccccc2c1=O,-2.7,-4.4,-1.2,-8.4,-0.4
O=C(Nc1nc(-c2ccccc2)cs1)C1CCCN(S(=O)(=O)c2ccccc2)C1 (configuration not stated),16.9,4.9,9.4*,32.3,0.7
Cc1ccc(CNC(=O)C(=O)NCC2OCCN2C(=O)c2cccs2)cc1 (configuration not stated),-3.9,14.7*,-5.0,-8.5,-0.2
Cc1ccc(/C=N/NC(=O)CSc2nnc(-c3ccc(Cl)cc3)n2-c2ccc(Cl)cc2)o1,4.0,1.7,-0.4,3.5,0.2
COCCn1c(SCC(=O)Nc2ccc(S(=O)(=O)N3CCOCC3)cc2)nc2ccccc21,1.2,3.0,-2.4,11.5,0.5
Cc1ccc(NC(=S)Nc2nc(CC(=O)Nc3ccccc3)cs2)cc1,5.9,17.3*,-1.2,-6.3,1.3
CCOc1ccc(S(=O)(=O)N2CCC(C(=O)N3CCc4ccccc4C3)CC2)cc1,3.3,20.4*,-2.3,17.1,0.3
COc1cccc(Cn2cccc(NC(=O)Nc3cccc(C#N)c3)c2=O)c1,-3.7,-3.4,-7.3,x,x
CC1(C)Nc2ccccc2C(=O)N1c1ccc(Br)cc1,-62.4,13.3*,-32.6,1.3,0.0
CCc1ccc(S(=O)(=O)Nc2ccc(O)c3ccccc23)cc1,-46.5,-5.2,-17.5,3.6,1.9
COC(=O)[C@H](CCSC)NC(=O)Cn1ccc(N)nc1=O,-0.4,1.1,-3.5,-12.2,0.1
Cc1nonc1NC(=O)CSc1nc2ccccc2[nH]1,-12.7,-1.9,-5.8,-9.1,0.3
SMILES,ADAM10 inh,NR3A LBD binder,ADAM17 inh,FAS TE block,aDG glyco up
O=C1NC(Cc2ccc(O)cc2)c2nc3ccc(Cl)cc3c(=O)n2-c2cc3ccccc3cc21 (configuration not stated),-3.5,x,2.4,19.4,-0.3
CCOC(=O)C1=CN(Cc2cccc(F)c2)S(=O)(=O)NC1c1cccc(OC)c1 (configuration not stated),-2.7,0.8,-3.7,13.9,0.2
O=C(O)CSc1cc(NS(=O)(=O)c2cccc([N+](=O)[O-])c2)c2ccccc2c1O,-6.3,-8.0,-4.9,28.2,2.6*
CCOC(=O)Nc1c(Cl)n(C)c(=O)n(C)c1=O,2.6,10.6*,-0.5,-8.2,0.3
CN1CCN(C2=C(Cl)C(=O)C(c3cnc(N4CCCCC4)s3)=C(Cl)C2=O)CC1,x,-46.8,x,59.8*,-0.3
Cc1[nH]c2ccccc2c1/C=N/NC(=O)c1ccccc1,0.0,-4.0,-6.4,-0.4,0.0
O=C(N/N=C/c1cccs1)c1cccc(S(=O)(=O)Nc2ccc(Cl)cc2)c1,-0.6,28.1*,-0.3,-4.3,0.3
COc1ccccc1C1CCN(c2cc(O)ccc2[N+](=O)[O-])CC1,13.4,12.8*,2.4,13.0,-0.2
CN(C)CCN1CCN(C2CN(Cc3cn(Cc4ccccc4C(F)(F)F)nn3)S(=O)(=O)C2)CC1 (configuration not stated),-7.1,x,-2.0,-8.7,1.7
COc1ccc(-c2cn3cc(C)ccc3n2)cc1Br,-105.6,5.1,-34.1,7.3,94.3*
CCCCNC(=S)NCC(c1ccccc1)c1c[nH]c2ccccc12 (configuration not stated),13.2,29.9*,8.0,14.6,0.0
COc1ccc(CCN2C(=O)C(Oc3ccccc3)C2c2ccc3c(c2)OCO3)cc1 (configuration not stated),-7.0,11.6*,1.0,6.2,-0.3
Cc1ccc2oc(-c3ccc(NC(=O)c4ccc5c(c4)OCO5)cc3)nc2c1,-8.6,21.8*,-3.6,-3.2,-0.4
Clc1nssc1=Nc1nncs1,-20.8,25.0*,-2.0,-13.1,0.0
COc1cccc(/C(O)=C/c2nc3ccc(C(=O)NCCc4ccc(Cl)cc4)cc3[nH]c2=O)c1,-15.3,11.1*,-5.4,-27.9,-0.4
Cc1cc2c(cc1C)CSC(c1ccc3ccccc3c1O)SC2,-7.1,14.7*,-6.2,3.1,-0.1
CCOc1ccc(N(CC(=O)Nc2ccc(Cl)cc2)S(C)(=O)=O)cc1,4.9,x,2.1,1.4,-0.1
CN(C/C=C/c1ccccc1[N+](=O)[O-])Cc1ccccc1,-11.1,-1.4,2.1,0.2,-0.2
O=c1c2c(ncn2C2CCCC2)n(Cc2ccccc2)c(=O)n1CCOc1ccc(Br)cc1,2.6,1.7,-2.1,19.6,0.0
Cc1ccc(C(=O)O)cc1-c1ccc(C=C2C(=O)c3ccccc3C2=O)o1,-8.2,10.1*,-2.9,1.3,-0.1
Cc1ccc(N(CC(=O)NC2CCCC2)C(=O)CNC(=O)c2cccs2)cc1C,-4.3,-2.5,-2.8,5.8,0.2
COc1cc(N(C(=O)Cc2cccs2)C(C(=O)NC2CCCCC2)c2ccc(C)cc2)ccc1-n1cnnn1 (configuration not stated),4.0,6.0,3.3,-2.4,-0.2
COc1cc(NC(=O)NCC2CCN(Cc3ccccc3C)CC2)cc(OC)c1OC,-5.5,-0.7,-1.4,-3.1,0.1
